Screens deposited in PubChem BioAssay by National Center for Advancing Translational Sciences (NCATS).
Lamin A splicing – LMNA splicing modulation; HeLa LMNA splicing GFP/RFP minigene ratio, 48 h; Potency, µM (series often up to 46.1 µM), for inactives: at the highest dose ratio change, negative = inhibition, actives largely listed as inhibitors; AID 1487; 200,000 tested, 0.01% active; active = well fitted inhibition curve with a large enough effect in the signal ratio, with a control signal flat, not every such curve was filed as active; inconclusive = small, poorly fitted or top-dose-only effect, or effect the other way, or a change in a side signal; the % refers to the signal ratio; also: % is scaled to controls: 0 for no effect and ±100 for the full control effect
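Read-out is the ratio of GFP to DsRed2 object intensity, acquired by 488 nm laser-scanning cytometry on HeLa lamin A-EGFP minigene reporter cells. Compound incubation 48 hrs at 37 °C in Opti-MEM with 2% FBS; DMSO 0.5% final.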
HTT aggregate – reduces HttQ103-GFP aggregates in PC12 cells. PC12 HttQ103-GFP aggregates, Acumen cytometry, 40 h. Potency, µM (doses to about 46.1 µM), for inactives: top-dose activity change, negative = inhibition, most hits filed as inhibitors. 220,000 tested, 1.1% active. AID 1688; also: % is scaled to controls: 0 for no effect and ±100 for the full control effect; nearly all actives have a fitted effect of over 60% in size
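Huntingtin Q103 exon 1–GFP aggregates in induced PC12 cells (100 nM tebufenozide) were quantified by cytometry from lysates, with compounds dosed in titration.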
ALDH1A1 block – blocks purified human ALDH1A1 activity. P00352. 220,000 tested, 7.3% active. Potency, µM (series often up to 75.3 µM), for inactives: at the top dose activity, negative = inhibition, actives largely listed as inhibitors. AID 1030. Purified ALDH1A1, NADH fluorescence, propionaldehyde substrate; active = well fitted inhibition curve with a large enough effect, not every such curve was filed as active; inconclusive = small, poorly fitted or top-dose-only effect, or another doubt; inactive = no such curve, though single readings can be large or run the other way;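 also: plate controls were no enzyme wells and a reference inhibitor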
Target sequence (P00352 whole entry, looked up): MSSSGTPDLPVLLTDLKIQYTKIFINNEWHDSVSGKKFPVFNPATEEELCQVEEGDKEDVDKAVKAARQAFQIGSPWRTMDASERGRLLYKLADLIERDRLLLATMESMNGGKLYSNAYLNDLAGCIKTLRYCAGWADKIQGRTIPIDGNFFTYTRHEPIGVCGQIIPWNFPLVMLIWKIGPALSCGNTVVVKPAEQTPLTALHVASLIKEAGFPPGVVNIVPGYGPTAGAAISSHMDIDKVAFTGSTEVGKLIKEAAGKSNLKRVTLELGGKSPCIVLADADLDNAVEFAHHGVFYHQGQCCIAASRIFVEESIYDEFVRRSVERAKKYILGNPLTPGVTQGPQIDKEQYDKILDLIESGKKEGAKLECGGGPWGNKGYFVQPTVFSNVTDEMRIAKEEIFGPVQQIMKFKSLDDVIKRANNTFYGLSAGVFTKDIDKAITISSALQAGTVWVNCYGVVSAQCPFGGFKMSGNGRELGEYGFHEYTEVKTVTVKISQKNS
HTT cytoprotect – Huntington cell model cytoprotection by ATP luminescence. 230,000 tested, 0.14% active. PC12 HTT-Q103 induced, cytoprotection, ATP luminescence, 40 h. AID 1471. Potency, µM (top dose mostly 56.4 µM), for inactives: cytoprotection (ATP increase), usual class: activators; also: % of control where 0% means no effect; nearly all actives have a fitted effect of over 45% in size
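Compounds were screened for protection of PC12 cells against cell death after tebufenozide induction (100 nM final) of mutant Huntingtin exon 1 (Q103) fused to GFP.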
Luc counter – counter-screen: inhibitors of Kinase-Glo firefly luciferase | AID 1379 | Potency, µM (doses to about 38.3 µM), inactives show at the top dose activity change, negative = inhibition, hits mostly inhibitors | 200,000 tested, 0.28% active | Kinase-Glo luciferase, ATP luminescence, 8 min | Q27757; also: % is scaled to controls: 0 for no effect and ±100 for the full control effect; nearly all actives have a fitted effect of over 60% in size
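Kinase-Glo luciferase light output from ATP and luciferin was measured with 10 uM ATP, within the enzyme's linear range. Buffer: 50 mM imidazole pH 7.2, 50 mM KCl, 7 mM MgCl2, 0.01% Tween 20, 0.05% BSA; luminescence read after 8 min at ambient temperature.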
HPGD block – blocks human HPGD enzyme activity. P15428. purified HPGD, NADH fluorescence kinetic, PGE2 substrate. Potency, µM, inactives show at the top dose activity change, negative = inhibition, actives largely listed as inhibitors. 150,000 tested, 4.3% active. AID 894; active = well fitted inhibition curve with a large enough effect, not every such curve was filed as active; inconclusive = small, poorly fitted or top-dose-only effect, or another doubt; inactive = no such curve, though single readings can be large or run the other way; also: % is scaled to controls: 0 for no effect and ±100 for the full control effect
Target sequence (P15428 whole entry, looked up): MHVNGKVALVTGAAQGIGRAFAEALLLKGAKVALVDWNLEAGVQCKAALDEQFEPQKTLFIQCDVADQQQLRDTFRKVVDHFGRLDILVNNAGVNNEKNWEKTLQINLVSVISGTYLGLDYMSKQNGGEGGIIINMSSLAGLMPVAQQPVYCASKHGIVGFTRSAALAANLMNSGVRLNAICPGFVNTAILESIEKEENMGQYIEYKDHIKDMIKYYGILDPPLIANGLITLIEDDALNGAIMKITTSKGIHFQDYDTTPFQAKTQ
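20 nM HPGD preincubated 15 min at room temperature with compound in 50 mM Tris-HCl pH 8, 0.01% Tween 20. Started with 1 mM NAD+ and 30 uM prostaglandin E2; NADH fluorescence (360/450 nm) read 5 times over 30-s intervals, last minus first.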
Numbers without * were called inactive; ? = inconclusive; / = no result shown; [ ] = dose if it differs, or a comment. Rows were chosen to be rich in hits. Some 9% of all compounds tested hit in one or more screens of this group. Unless noted, calls follow the shape of the dose curve; as a rule, active = well fitted curve in the direction sought with a large enough effect; inconclusive = small, poorly fitted or top-dose-only effect, or another doubt; inactive = no such curve, though single readings can be large; an effect the other way counts as inactive or inconclusive. Potency is read from the fitted curve at half-maximal effect.

SMILES	Lamin A splicing	HTT aggregate	ALDH1A1 block	HTT cytoprotect	Luc counter	HPGD block
C/[N+]([O-])=C\c1coc2ccccc2c1=O	1.6%	-17.8%	1.6%	18.9%[10 µM]	16.6%	-9.2%
O=C(c1ccccc1)c1cc(-c2ccccc2)on1	-8.0%	4.3%	?	-28.5%	11.2µM*	?
O=[N+]([O-])c1ccc(NC(=S)N2CCN(c3ccc(F)cc3)CC2)cc1	6.4%[0.0737 µM]	?	4.2%	-15.2%	-0.4%	-15.3%
COc1ccc(S(=O)(=O)NCCOc2ccccc2)cc1C	/	-3.9%[9.22 µM]	-6.0%	10.1%[10 µM]	-3.6%	/
Cc1ccccc1CN1CCN(CC(=O)NCc2ccc3c(c2)OCO3)C1=O	?	9.6%	12.6µM*	-124.4%	1.4%	-14.7%
Cn1c(=O)c2c(nc(Oc3ccc(-c4ccccc4)cc3)n2C)n(C)c1=O	8.6%	2.82µM*	9.7%	-11.3%	-0.6%	-10.8%
Cc1ccc(C(=O)c2cn(CC(=O)NCc3ccccc3)c3nc(C)ccc3c2=O)cc1	10.0%[46 µM]	/	/	/	/	/
O=C(OCc1nnc(-c2ccccc2)o1)c1ccc2c(c1)OCCO2	-2.7%[0.0737 µM]	8.1%	5.8%	8.6%	-2.0%	7.94µM*
CCN(CC)c1ccc(/C=N/N2CCN(Cc3ccccc3)CC2)c(O)c1	?	-5.6%	?	18.3%[10 µM]	-1.7%	-15.5%
O=C(Cc1ccccc1)Nc1ccc2c(c1)CCC2	/	-14.4%	-1.9%	-30.0%	0.9%	/
COc1c(Cl)cc(C(=O)Nc2ccccc2-c2ccccc2)cc1Cl	-2.3%[0.0737 µM]	-15.7%	12.6µM*	4.3%	1.1%	-20.2%
CCCCn1nnnc1SCC(=O)c1ccccc1F	/	14.3%[9.22 µM]	-6.2%	44.5%[10 µM]	-1.4%	/
O=C(Nc1nc(-c2ccccn2)cs1)c1ccco1	?	?	35.5µM*	-120.1%	-2.9%	/
Cc1ccc(CCC(=O)Nc2ccc(S(N)(=O)=O)cc2)o1	5.2%	5.4%	14.1µM*	-8.7%	1.5%	-25.5%
O=C(c1cccs1)N1CCN(Cc2ccccc2[N+](=O)[O-])CC1	?	-9.4%	25.1µM*	/	-0.1%	-4.7%
C/C(=N/O)c1c(O)c(C)c(-c2ccccc2)n(-c2ccccc2)c1=O	-9.3%	16.6%	-2.2%	5.7%[0.074 µM]	0.9%	0.2%
COCCNc1ccc([N+](=O)[O-])cc1C(=O)Nc1cccc(C)n1	/	-3.6%	-12.4%	5.2%[10 µM]	-8.1%	/
O=C(CCCCCN1C(=O)c2ccccc2C1=O)NCc1ccco1	2.5%	10.6%	-5.0%	-9.0%[10 µM]	-0.6%	11.2µM*
N#CC(C#N)=C1C=CC=CN1/C(=C\c1ccco1)C(=O)c1ccc(-c2ccccc2)cc1	?	7.08µM*	-15.1%	4.4%[10 µM]	1.9%	-25.9%
N#C/C(=C/c1ccc(N2CCOCC2)o1)C(=O)Nc1ccccc1	?	-18.7%[9.22 µM]	22.4µM*	-10.5%[10 µM]	0.3%	/
O=C(NCCCN1CCCC1=O)c1ccc2c(=O)n(Cc3ccco3)c(=S)[nH]c2c1	-4.3%	5.3%	12.6µM*	7.3%[10 µM]	-0.1%	-3.8%
CCOC(=O)N1CCN(c2ncnc3c2cnn3-c2ccc(Cl)cc2)CC1	?	5.1%	3.98µM*	-11.2%[10 µM]	5.4%	?
O=C1CCC(=O)N1c1ccc(CSc2nc3ccccc3[nH]2)cc1	?	-30.6%	14.1µM*	-27.8%	-7.6%	-21.3%
COCC(=O)N(Cc1cc2ccccc2[nH]c1=O)c1ccccc1OC	-5.8%	4.4%	?	13.1%	-3.8%	-14.7%
Cn1c(/N=C/c2ccc3c(c2)OCO3)nc2ccccc21	1.3%	-12.2%	?	-7.4%	11.2µM*	-16.7%
SMILES	Lamin A splicing	HTT aggregate	ALDH1A1 block	HTT cytoprotect	Luc counter	HPGD block
CCC(=O)Nc1sc(Cc2ccc3c(c2)OCO3)c(C)c1C(N)=O	/	-21.7%[9.22 µM]	/	3.6%[10 µM]	/	/
CCOc1ccc(C2C(C(C)=O)=C(O)C(=O)N2CCc2c[nH]c3ccccc23)cc1 (configuration not stated)	6.9%[46 µM]	8.0%[9.22 µM]	-7.7%	-6.4%[10 µM]	-0.3%	/
CN1CCN(CC(=O)NC23CC4CC(CC(C4)C2)C3)CC1	/	3.5%[9.22 µM]	/	1.1%[10 µM]	/	/
COc1ccc(Cn2nnnc2C(c2cc(OC)ccc2OC)N2CCC(C(N)=O)CC2)cc1 (configuration not stated)	?	?	14.1µM*	16.1%[10 µM]	-0.8%	-4.8%
O=C(Cc1ccccc1)NCc1ccc2c(c1)OCO2	10.6%	3.4%[9.22 µM]	-5.9%	-13.6%	1.9%	31.6µM*
CCOC(=O)CSc1nc2ccc(NC(=O)COc3ccc(F)cc3)cc2s1	14.9%[46 µM]	/	/	/	/	/
Fc1ccc(SCCc2ccncc2)cc1	15.0%	-6.4%	-4.0%	-1.7%	-4.7%	-18.3%
CCOC(=O)Cc1csc(NC(=O)c2csc3c2CCCC3)n1	3.4%	-6.9%	14.1µM*	-25.3%	-4.0%	?
Cc1ccc(CNC(=O)c2ccc3c(=O)[nH]c4c(C(=O)NCC5CCCO5)sc(=S)n4c3c2)cc1 (configuration not stated)	/	5.1%	?	-18.1%	-0.1%	/
CC(=O)C(=Cc1cn(-c2ccccc2)nc1-c1ccccc1)C(C)=O	-21.8%[46 µM]	-31.6%	?	7.6%	0.4%	/
COC(=O)C1(CC(C)C)C=C2C(=C(C(C)C)C(=O)C2C)CN1 (configuration not stated)	/	/	35.5µM*	-66.6%	-2.3%	?
Cc1nn(Cc2c(Cl)cccc2Cl)c(C)c1NC(=O)CCCn1nc(C)c([N+](=O)[O-])c1C	-3.7%	11.3%	3.55µM*	18.0%[10 µM]	-1.8%	-11.7%
Cn1c(N)c(C(=O)COC(=O)CCC(=O)c2cccs2)c(=O)n(C)c1=O	1.6%	1.4%	4.8%	9.9%	0.1%	-7.2%
COc1cc(NC(=S)N(C)C)c(OC)cc1Cl	/	-6.6%[9.22 µM]	/	22.3%[10 µM]	/	/
CN(C)c1ccc(NC(=O)c2ccc3c(c2)nnn3C)cc1	-1.0%[46 µM]	/	?	/	1.3%	/
Cc1cc([N+](=O)[O-])c2[nH]c(C(=O)N/N=C/c3ccccc3C(=O)O)c(-c3ccccc3)c2c1	?	-3.5%	1.41µM*	?	5.1%	?
CC(C)(C)c1cc(=O)[nH]c(SCc2ccccc2)n1	/	-3.1%	-11.4%	-17.8%	-1.0%	/
COc1ccc(NC(=O)Nc2cccc([N+](=O)[O-])c2)cc1Cl	?	?	?	-2.8%[10 µM]	5.5%	-14.6%
COc1cc(C2c3sc(=O)[nH]c3SC3C(=O)N(c4ccc(Br)cc4)C(=O)C32)ccc1O (configuration not stated)	/	-3.8%[9.22 µM]	/	11.2%[10 µM]	/	/
